From PubChem
In the library only some 3% were active in any assay of this set; here they are far more common.
RE007 growth inh: less growth of the S. pombe RE007 Vpr strain | Potency, µM (doses to about 92.2 µM), inactives show at the top dose activity change, negative = less growth, most hits filed as inhibitors | AID 651644 | actives 0.21% (n = 360,000) | S. pombe RE007 Vpr strain, BacTiter-Glo ATP luminescence, 24 h; active = well fitted falling curve with a large enough effect; inconclusive = small, poorly fitted or top-dose-only effect; inactive = no such curve, though single readings can be large or run the other way; also: nearly all actives have a fitted effect of over 50% in size
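Fission yeast RE007 carrying one integrated HIV-1 vpr copy, seeded at OD 0.01 in PMG+AL medium with 23 nL pinned compound. Grown 24 h at 30 degrees; viability read by BacTiter-Glo luminescence after 5 min.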
Sm TGR block: S. mansoni TGR enzyme inhibition; AID 485364; Potency, µM (top dose mostly 114 µM), without a hit: at the top dose activity change, negative = inhibition, actives largely listed as inhibitors; Q962Y6; actives 3% (n = 360,000); purified TGR, DTNB reduction, TNB absorbance 405 nm; also: nearly all actives have a fitted effect of over 60% in size
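First, TGR (20 nM dispensed) and NADPH were mixed with compound. Second, a 15 min room-temperature incubation followed. Third, further NADPH and then DTNB were added to start the reaction. Finally, TNB absorbance was monitored kinetically.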
LmPK inh: blocks Leishmania mexicana pyruvate kinase activity. Q27686. purified LmPK, Kinase-Glo ATP luminescence, 1 h. Potency, µM (titrated, usually from 57.5 µM), inactives show top-dose activity change, negative = inhibition, actives largely listed as inhibitors. actives 0.37% (n = 290,000). AID 1721
Target sequence (Q27686 whole entry, looked up): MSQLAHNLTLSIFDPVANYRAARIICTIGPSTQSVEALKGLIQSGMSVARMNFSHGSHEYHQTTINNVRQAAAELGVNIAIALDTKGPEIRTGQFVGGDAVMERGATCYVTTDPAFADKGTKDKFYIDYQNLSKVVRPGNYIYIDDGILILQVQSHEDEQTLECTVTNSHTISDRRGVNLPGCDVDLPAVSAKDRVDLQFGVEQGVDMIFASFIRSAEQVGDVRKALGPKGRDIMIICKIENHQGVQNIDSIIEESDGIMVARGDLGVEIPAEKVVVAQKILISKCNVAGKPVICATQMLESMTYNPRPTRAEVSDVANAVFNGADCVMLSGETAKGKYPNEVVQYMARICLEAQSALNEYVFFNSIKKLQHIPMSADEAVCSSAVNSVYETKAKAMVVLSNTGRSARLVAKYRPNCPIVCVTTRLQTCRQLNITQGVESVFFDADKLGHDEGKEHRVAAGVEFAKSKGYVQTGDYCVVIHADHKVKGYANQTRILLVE
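ATP generated from ADP (0.1 mM) and PEP (0.5 mM) by 0.1 nM LmPK over 1 h at room temperature (pH 7.2 imidazole buffer) was detected by coupled luciferase luminescence. Values were normalized to uninhibited and no-enzyme wells.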
Tb PYK inh: inhibitors of Trypanosoma brucei pyruvate kinase; Potency, µM (highest dose often 76.8 µM), inactives show top-dose activity, negative = inhibition, actives largely listed as inhibitors; TbPYK enzyme, Kinase-Glo Plus ATP luminescence, 45 min; actives 0.12% (n = 410,000); Q57TT1; also: nearly all actives have a fitted effect of over 50% in size
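Luminescent Kinase-Glo Plus end-point after 45 min room-temperature reaction of T. brucei pyruvate kinase started with 130 uM ADP (final). Buffer TEA 50 mM pH 7.2 with KCl, MgCl2, BSA, Tween-20; titration-based qHTS with fitted concentration-effect curves.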
* = called active by the depositor; ? = inconclusive; nt = no result given; ! = not confirmed by another sample; [ ] = remark or other dose. Unless noted, calls follow the shape of the dose curve; as a rule, active = well fitted curve in the direction sought with a large enough effect; inconclusive = small, poorly fitted or top-dose-only effect, or another doubt; inactive = no such curve, though single readings can be large; an effect the other way counts as inactive or inconclusive. % is scaled to controls: 0 for no effect and ±100 for the full control effect; potency is read from the fitted curve at half-maximal effect.

SMILES	RE007 growth inh	Sm TGR block	LmPK inh	Tb PYK inh
COc1ccc(CN2CCNC(=O)C2CC(=O)NC2CCCC2)c(OC)c1 (configuration not stated)	-3%	-35%	11%	-1%
Oc1cnc2ccccc2c1CN1CCOCC1	-2%	0%	-1%	-3%
CN(C)S(=O)(=O)c1cccc(NC(=S)N/N=C/c2ccco2)c1	6%	40µM*	4%	0%
CCCOc1ccc(NC(=O)CC2C(=O)N(c3ccc(C)cc3)C(=O)N2C(C)C)cc1 (configuration not stated)	nt	5%	nt	0%
COc1ccc(C2(C(=O)NCc3ccco3)CCCC2)cc1OC	0%	45µM*	7%	-6%
CN=c1scc(-c2ccccc2F)n1/N=C/c1ccc[nH]1	?	-14%	-25%	-19%
CCS(=O)(=O)Nc1cccc(C2=NN(S(=O)(=O)c3ccc(C)cc3)C(c3ccco3)C2)c1 (configuration not stated)	-4%	?	4%[11.5 µM]	6%
C[C@@H]1NCCc2cc(O)c(O)cc21	8%	45µM*	nt	0%
COC(=O)c1sc(C(=O)OC)c(C(=O)OC)c1C(=O)OC	0%	1%	0%	-4%
N#Cc1ccc(C(=O)OCC(=O)Nc2cccc(S(=O)(=O)NC3=NCCC3)c2)cc1	-16%	nt	nt	-5%
COc1cccc(/C=C/C2=CC(C)(C)NC(=S)N2)c1	8%	nt	-4%	-4%
CCCn1c(SCC(=O)N2CCCc3ccccc32)nnc1-c1ccco1	1%	?	4%	-9%
CCC1(C)Cc2nc3[nH]c(=S)n(-c4ccc(C)cc4)c(=O)c3cc2CO1 (configuration not stated)	1%	6.3µM*	4%	0%
COc1cccc(-c2nc(CS(=O)CC(=O)N3CCN(c4cccc(C(F)(F)F)c4)CC3)c(C)o2)c1 (configuration not stated)	nt	?	nt	-3%
CC(N)C(=O)c1ccccc1 (configuration not stated)	nt	nt	nt	1%[157 µM]
COc1cc2ncn(-c3cc(OCc4ccccc4C(F)(F)F)c(C(N)=O)s3)c2cc1OC	nt	nt	nt	0%
O=C1c2ccccc2NC(c2ccc(-c3cccs3)o2)N1O (configuration not stated)	nt	32µM*	nt	-8%
C[c-]1[c-](C)[c-](C)[c-](C)[c-]1C.[Fe].c1cc2nccc(N3CCCC3)[c-]2c1 (configuration not stated)	-16%	3.2µM*!	32µM*!	-16%
CSc1ccccc1NC(=S)Nc1ccc(S(N)(=O)=O)cc1	-8%	22µM*	16%	6%
CCS(=O)(=O)c1nc(S(=O)(=O)c2ccc(C)cc2)c(NCc2ccccn2)s1	-3%	1%	17%	1%
COC(=O)c1ccc(CSc2nc3c([nH]c4ccccc43)c(=O)n2-c2cccc(Cl)c2)o1	nt	-2%	nt	-1%
COc1cc(NC(=O)N2CCc3nc(Nc4cc(Cl)cc(Cl)c4)ncc3C2)cc(OC)c1OC	-5%[18.4 µM]	nt	nt	-8%
O=C1CC(N2CCSCC2)C(=O)N1c1cccc(Cl)c1 (configuration not stated)	?	28µM*	2%	-1%
Cc1ccc(N(CC(=O)NCCSCc2ccco2)S(=O)(=O)c2ccc(F)cc2)cc1	-10%	0%	2%	-8%
Clc1ccc(C2=Nn3c(nnc3-c3cccs3)SC2)cc1	-7%	79µM*	-4%	-21%
SMILES	RE007 growth inh	Sm TGR block	LmPK inh	Tb PYK inh
O=C(CCN1C(=O)/C(=C/c2ccco2)SC1=S)Nc1ccc(C(=O)O)c(O)c1	1%	?	2%	-19%
CCCCn1c(O)c(C(C)=NCCN2CCOCC2)c(=O)[nH]c1=O	-8%	-3%	0%	1%
O=C1S/C(=C/c2ccc(N3CCOCC3)o2)C(=O)N1Cc1c(F)cccc1Cl	-8%	?	3%	?
Cn1c(=O)oc2cc(S(=O)(=O)NC(Cc3ccccc3)C(=O)NCc3ccccc3Cl)ccc21 (configuration not stated)	nt	2%	nt	-13%
CCCCn1c(O)c(C(CC)=NCCN2CCCCC2)c(=O)[nH]c1=O	?	10µM*	4%	-4%
O=C(Nc1ccccc1C(=O)N/N=C/c1ccco1)c1ccccc1	?	-7%	?	-9%
COc1ccc(-c2nnc(SCC(=O)NCc3ccco3)n2C)cc1	8%	45µM*	5%	-7%
O=[N+]([O-])c1cc(C=Nc2ccc3ccccc3c2)ccc1Br	2%	45µM*	-2%	-3%
CCOc1ccc(N2C(=O)C(Cl)=C(Nc3ccccc3O)C2=O)cc1	?	18µM*	1%	-7%
CN(C)c1nc(C=C(C#N)C#N)c(Cl)n1-c1ccc(F)cc1	4%	1.8µM*	11%	-3%
CN(C)CC(=O)c1c(N)n(Cc2ccccc2)c(=O)n(C)c1=O	22%	2%	5%	2%
Cc1cccc(Nc2nc3c(S(=O)(=O)c4ccc(Br)cc4)nnn3c3ccsc23)c1C	nt	-10%	nt	1%
COc1cccc(NC(=O)CN2C(=O)c3cccc4cccc2c34)c1	nt	2%	nt	-6%
CCCCn1c(=O)[nH]c(=O)c2c1nc(-c1ccc(-c3ccccc3Br)o1)n2CCOC	-24%	?	-1%	-28%
Cc1cc(-c2n[nH]c(=S)n2/N=C/c2ccc(Br)s2)n[nH]1	nt	-7%	-18%	1.1µM*
COc1ccc(C(=O)NC(C)Cc2c[nH]c3ccccc23)cc1 (configuration not stated)	-5%	nt	nt	3%
CCCc1ncc(C[n+]2ccccc2C)c(N)n1	-17%	45µM*	nt	5%
CCC1CN(C(=O)N2CCC(C(=O)N(C)Cc3ccccc3)CC2)c2ccccc2O1 (configuration not stated)	nt	2%	nt	-2%
Cc1ccc(-n2c(CNc3ccc(C)c(Cl)c3)n[nH]c2=S)cc1	1%	0%	?	4.5µM*
CC(C)C[C@@H](NC(=O)[C@@H](Cc1ccccc1)NC(=O)c1cnccn1)B(O)O	nt	nt	nt	-3%
O=C(NCCCN1CCOCC1)c1ccccc1	13%	-4%	-1%	-1%
O=C(CCc1ccc(S(=O)(=O)NCc2ccccc2)cc1)NCc1ccco1	-27%	-2%	-5%	6%
COc1ccc(CN(C(=O)/C=C/c2ccco2)C2CCS(=O)(=O)C2)cc1 (configuration not stated)	2%	2µM*	4%	-6%
CC(C)(C)c1ccc(OCC(=O)NCc2ccco2)c(Br)c1	?	10µM*	-11%	0%
Cc1ccc(C)c(CNS(=O)(=O)c2c(C)[nH]c(C)c2C(=O)N2CCCCC2)c1	-3%	-13%	8%	-1%
COc1ccc(CCNC(=O)CCn2c(=O)c3ccccc3n(Cc3cc(C)ccc3C)c2=O)cc1OC	nt	-6%	nt	1%
Cc1ccccc1CS(=O)(=O)Cc1ccc(C(=O)NCc2ccco2)o1	-17%	56µM*	3%	8%
